Calls of active or inactive are those of the source.
Key:
[1] = small molecules captured by biotinylated probe aFSTL3 – biochemical, small-molecule microarray, fluorescence 635/667, stem cell growth factor project, primary screen (AID 1064); conditions: higher = more signal;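 also: measures binding of the biotinylated anti-FSTL3 antibody to printed compounds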
[2] = binders from COS7 lysate, DM2A8 probe, primary screen, torsin A project, cell lysate, small-molecule microarray, fluorescence 635/667 (AID 1065); conditions: higher = more signal, COS7 lysate expressing mutant human TOR1A
[3] = small molecules captured by biotinylated probe aFGF2 – biochemical, small-molecule microarray, fluorescence 635/667, stem cell growth factor project, primary screen (AID 1067); conditions: higher = more signal;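 also: measures binding of biotinylated aFGF2 protein to printed compounds on slides; z-score merges feature fluorescence and signal-to-noise across triplicate slides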
[4] = small molecules captured by biotinylated probe aFGF10 – biochemical, small-molecule microarray, fluorescence 635/667, stem cell growth factor project, primary screen (AID 1071); conditions: higher = more signal;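 also: score merges 667 nm spot intensity and signal to noise from triplicate slides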
[5] = target: Neurogenic locus notch homolog protein 2 (Homo sapiens) (UniProt Q04721); assay: small molecules binding Notch2 protein – biochemical, small-molecule microarray, 635 nm fluorescence, stem cell growth factors, primary screen (AID 1073); conditions: higher = more signal
Chain of Neurogenic locus notch homolog protein 2 (Homo sapiens) (Q04721 whole entry, looked up, canonical isoform): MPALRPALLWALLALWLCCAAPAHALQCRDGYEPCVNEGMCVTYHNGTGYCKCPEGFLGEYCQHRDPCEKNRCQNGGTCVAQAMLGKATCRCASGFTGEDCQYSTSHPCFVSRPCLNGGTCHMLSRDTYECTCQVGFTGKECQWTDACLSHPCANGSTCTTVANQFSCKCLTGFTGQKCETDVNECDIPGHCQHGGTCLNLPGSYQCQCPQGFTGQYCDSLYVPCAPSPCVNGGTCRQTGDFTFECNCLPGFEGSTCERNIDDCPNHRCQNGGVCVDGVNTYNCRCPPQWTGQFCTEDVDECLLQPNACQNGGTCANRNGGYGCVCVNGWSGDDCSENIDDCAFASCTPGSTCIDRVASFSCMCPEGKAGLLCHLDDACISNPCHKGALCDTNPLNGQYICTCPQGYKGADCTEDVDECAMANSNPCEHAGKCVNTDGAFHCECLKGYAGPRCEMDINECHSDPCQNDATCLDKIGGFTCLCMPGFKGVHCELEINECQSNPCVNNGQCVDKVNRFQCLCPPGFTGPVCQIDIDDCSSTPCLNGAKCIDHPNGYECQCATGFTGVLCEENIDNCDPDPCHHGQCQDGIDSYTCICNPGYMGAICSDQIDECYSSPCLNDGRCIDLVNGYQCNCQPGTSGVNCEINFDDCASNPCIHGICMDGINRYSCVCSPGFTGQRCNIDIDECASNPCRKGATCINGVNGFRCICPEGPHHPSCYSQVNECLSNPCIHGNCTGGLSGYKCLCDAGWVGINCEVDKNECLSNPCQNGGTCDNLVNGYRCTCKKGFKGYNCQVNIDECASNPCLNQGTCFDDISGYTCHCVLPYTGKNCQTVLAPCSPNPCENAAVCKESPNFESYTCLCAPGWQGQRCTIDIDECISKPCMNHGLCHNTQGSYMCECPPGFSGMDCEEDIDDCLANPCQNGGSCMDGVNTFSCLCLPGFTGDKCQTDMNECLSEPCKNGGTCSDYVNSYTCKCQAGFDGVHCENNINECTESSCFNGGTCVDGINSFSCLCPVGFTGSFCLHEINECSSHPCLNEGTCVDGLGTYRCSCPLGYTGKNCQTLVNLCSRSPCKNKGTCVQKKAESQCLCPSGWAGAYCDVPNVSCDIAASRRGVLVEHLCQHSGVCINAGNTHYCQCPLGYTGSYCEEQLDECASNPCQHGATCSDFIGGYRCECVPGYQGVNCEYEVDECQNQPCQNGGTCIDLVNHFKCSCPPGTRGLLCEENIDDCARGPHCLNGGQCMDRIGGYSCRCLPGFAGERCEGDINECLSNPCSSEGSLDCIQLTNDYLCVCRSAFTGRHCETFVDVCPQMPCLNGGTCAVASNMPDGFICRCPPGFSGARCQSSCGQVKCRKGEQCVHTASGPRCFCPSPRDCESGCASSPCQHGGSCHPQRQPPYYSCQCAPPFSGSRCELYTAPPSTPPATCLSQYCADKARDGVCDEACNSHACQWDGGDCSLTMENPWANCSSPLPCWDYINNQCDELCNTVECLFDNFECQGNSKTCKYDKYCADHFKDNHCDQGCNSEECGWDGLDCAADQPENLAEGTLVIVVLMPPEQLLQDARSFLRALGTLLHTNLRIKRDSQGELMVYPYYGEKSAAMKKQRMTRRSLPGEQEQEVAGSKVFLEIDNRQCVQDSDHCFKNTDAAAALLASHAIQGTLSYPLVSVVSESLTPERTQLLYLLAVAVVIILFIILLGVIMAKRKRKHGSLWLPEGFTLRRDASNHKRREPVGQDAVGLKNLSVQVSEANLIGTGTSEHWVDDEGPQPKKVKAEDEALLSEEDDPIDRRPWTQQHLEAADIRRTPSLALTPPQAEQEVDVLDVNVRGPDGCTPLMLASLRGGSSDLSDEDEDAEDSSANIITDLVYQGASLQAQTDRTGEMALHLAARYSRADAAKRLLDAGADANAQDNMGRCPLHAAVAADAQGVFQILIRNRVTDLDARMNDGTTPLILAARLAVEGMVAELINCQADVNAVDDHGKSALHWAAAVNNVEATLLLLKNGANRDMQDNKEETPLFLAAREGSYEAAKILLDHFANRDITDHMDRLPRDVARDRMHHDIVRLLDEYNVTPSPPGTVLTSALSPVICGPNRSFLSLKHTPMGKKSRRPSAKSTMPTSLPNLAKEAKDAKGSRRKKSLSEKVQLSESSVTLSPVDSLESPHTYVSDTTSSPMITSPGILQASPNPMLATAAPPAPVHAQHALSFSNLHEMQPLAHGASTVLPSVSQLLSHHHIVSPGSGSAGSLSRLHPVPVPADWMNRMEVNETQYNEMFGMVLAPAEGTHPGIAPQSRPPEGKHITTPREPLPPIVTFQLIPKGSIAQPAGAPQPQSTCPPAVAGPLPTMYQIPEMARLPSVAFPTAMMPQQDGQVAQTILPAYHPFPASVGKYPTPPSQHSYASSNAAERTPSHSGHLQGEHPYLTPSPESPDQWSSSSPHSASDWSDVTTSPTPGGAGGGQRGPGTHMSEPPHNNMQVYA

[6] = target: Pro-neuregulin-1, membrane-bound isoform (Homo sapiens) (UniProt Q02297); assay: small molecules binding neuregulin-1 protein – biochemical, small-molecule microarray, fluorescence 635/667, psychiatric disease protein project, primary screen (AID 1075); conditions: NRG1 binding, 635 nm fluorescence, higher = more signal;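 also: score combines 667 nm spot fluorescence with signal to noise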
Chain of Pro-neuregulin-1, membrane-bound isoform (Homo sapiens) (Q02297 whole entry, looked up, the tested form may be a part, canonical isoform): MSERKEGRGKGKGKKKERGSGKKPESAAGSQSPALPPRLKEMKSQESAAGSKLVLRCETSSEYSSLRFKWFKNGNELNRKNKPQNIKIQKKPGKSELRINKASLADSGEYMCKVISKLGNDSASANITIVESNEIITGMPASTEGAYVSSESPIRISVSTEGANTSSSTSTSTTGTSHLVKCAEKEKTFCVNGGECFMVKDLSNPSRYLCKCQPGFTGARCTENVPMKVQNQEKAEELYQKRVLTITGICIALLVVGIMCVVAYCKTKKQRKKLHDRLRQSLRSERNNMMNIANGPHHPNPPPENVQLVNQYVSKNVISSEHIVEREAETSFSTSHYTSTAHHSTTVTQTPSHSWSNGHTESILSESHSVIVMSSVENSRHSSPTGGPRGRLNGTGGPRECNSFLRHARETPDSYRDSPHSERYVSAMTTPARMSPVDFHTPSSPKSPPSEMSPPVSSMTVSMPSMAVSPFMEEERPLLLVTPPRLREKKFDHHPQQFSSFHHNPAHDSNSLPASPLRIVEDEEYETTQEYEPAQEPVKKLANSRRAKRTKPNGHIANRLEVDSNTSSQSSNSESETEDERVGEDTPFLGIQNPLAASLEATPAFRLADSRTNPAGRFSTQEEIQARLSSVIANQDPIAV

[7] = system: Neuregulin-1 EGF-like domain; assay: small molecules binding NRG1 EGF domain – biochemical, small-molecule microarray, 635 nm fluorescence, primary screen (AID 1081); conditions: higher = more signal;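 also: binding of the protein to compounds printed on small-molecule microarray slides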
[8] = FRG1 expression reporter modulators in myotubes – cell-based, C2C12 myotubes, firefly/Renilla luciferase, luminescence, FRG1 inhibition for FSHD, primary screen (AID 1084); conditions: FRG1 promoter luciferase, higher = more signal, called active from +8 up or from −8 down
[9] = small molecules captured by biotinylated probe aFST – biochemical, small-molecule microarray, fluorescence 635/667, stem cell growth factor project, primary screen (AID 1086); conditions: higher = more signal;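 also: score merges 667 nm fluorescence with signal-to-noise of each printed compound spot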
[10] = binders of probe aHhip on microarray, primary screen, stem cell growth factor project, biochemical, small-molecule microarray, fluorescence 635/667 (AID 1087); conditions: higher = more signal;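 also: score merges spot fluorescence at 667nm with spot signal to noise ratio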
[11] = system: PRMT1 (protein arginine N-methyltransferase 1); assay: small molecules binding arginine methyltransferase PRMT1 – biochemical, small-molecule microarray, 635 nm fluorescence, primary screen (AID 1088); conditions: higher = more signal;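 also: binding of Prmt1 protein to compounds spotted on small-molecule microarray slides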
[12] = growth effects on S. cerevisiae YJM789 – YJM789 clinical isolate, OD600, 24 h, basal, primary screen (AID 1089); conditions: higher = more signal, called active from +8 up or from −8 down;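 also: growth of clinical yeast isolate S. cerevisiae YJM 789 seeded 1000 cells per well; test concentration not given here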
[13] = S. pombe growth modifiers, basal conditions – strain 972, OD600, 24 h, no modulator, primary screen (AID 1090);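 also: basal condition with compound alone and no growth modifier present; test concentration not given here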; conditions: S. pombe 972 growth, higher = more signal, called active from +8 up or from −8 down
[14] = budding yeast growth modifiers under rapamycin – strain BY4716, OD600, 96 h, primary screen (AID 1091); also: test concentration not given here; conditions: S. cerevisiae BY4716 + rapamycin, higher = more signal, called active from +8 up or from −8 down
[15] = target: Torsin-1A-interacting protein 2 (Homo sapiens) (UniProt Q8NFQ8); assay: small molecules binding lysate-expressed LULL1 – cell lysate, human LULL1 lysate, 635/667 nm fluorescence, primary screen (AID 1092); conditions: small-molecule microarray, hLULL1 lysate binding, 635 nm fluorescence; higher = more signal;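 also: probe is lysate of COS7 cells overexpressing human LULL1; score merges per-feature 667 nm fluorescence with signal-to-noise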
Chain of Torsin-1A-interacting protein 2 (Homo sapiens) (Q8NFQ8 whole entry, looked up): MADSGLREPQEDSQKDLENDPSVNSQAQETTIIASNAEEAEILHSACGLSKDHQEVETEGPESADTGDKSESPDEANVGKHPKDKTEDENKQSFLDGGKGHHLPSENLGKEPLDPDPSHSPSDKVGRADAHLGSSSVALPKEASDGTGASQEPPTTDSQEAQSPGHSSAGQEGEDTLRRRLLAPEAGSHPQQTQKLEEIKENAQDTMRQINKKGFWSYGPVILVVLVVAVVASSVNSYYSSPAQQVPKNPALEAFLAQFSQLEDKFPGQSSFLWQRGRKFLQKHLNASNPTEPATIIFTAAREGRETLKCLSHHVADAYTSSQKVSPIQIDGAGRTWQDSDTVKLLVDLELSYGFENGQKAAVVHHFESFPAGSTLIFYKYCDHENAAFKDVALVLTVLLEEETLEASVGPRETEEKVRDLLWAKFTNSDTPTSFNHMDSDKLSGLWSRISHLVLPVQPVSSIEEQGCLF

[16] = optical density change of DRC41 E. coli – strain DRC41, OD650, 24 h, E. coli filamentation project, primary screen (AID 1093);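 also: MC1000 strain lacking acrAB efflux and sulA so SOS filamentation is blocked; test concentration not given here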; conditions: E. coli DRC41 growth, higher = more signal, called active from +8 up or from −8 down
[17] = probe aLefty2 binding to arrayed compounds – biochemical, biotinylated probe, 635/667 nm fluorescence, primary screen (AID 1094); conditions: small-molecule microarray, higher = more signal;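 also: score merges spot fluorescence near 667 nm with spot signal-to-noise ratio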
[18] = system: Noggin (protein binding on small-molecule microarray); assay: small molecules binding Noggin protein – biochemical, 635/667 nm fluorescence, primary screen (AID 1095); conditions: 635 nm fluorescence, higher = more signal;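 also: score merges 667 nm feature fluorescence with signal to noise over triplicate slides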
[19] = target: Neurogenic locus notch homolog protein 3 (Homo sapiens) (UniProt Q9UM47); assay: small molecules binding NOTCH3 protein – biochemical, 635/667 nm fluorescence, primary screen (AID 1096); conditions: small-molecule microarray, 635 nm fluorescence, higher = more signal
[20] = probe aEGFR binding to arrayed compounds – biochemical, biotinylated probe, 635/667 nm fluorescence, primary screen (AID 1097); conditions: small-molecule microarray, higher = more signal;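 also: probe is a biotinylated anti-EGFR antibody binding compounds printed on slides; score combines fluorescence near 667 nm and signal to noise of each spot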

Structure (SMILES)	composite z-score [1]	composite z-score [2]	composite z-score [3]	composite z-score [4]	composite z-score [5]	composite z-score [6]	composite z-score [7]	z-score [8]	composite z-score [9]	composite z-score [10]	composite z-score [11]	z-score [12]	z-score [13]	z-score [14]	composite z-score [15]	z-score [16]	composite z-score [17]	composite z-score [18]	composite z-score [19]	composite z-score [20]
C=C(/C(=C/C[C@H](OC(C)=O)c1ccc(OCCO)cc1)c1cc(C(=O)OC)ccc1OC)C(C)C	-0.183	0.585	-0.145	0.41	0.219	1.17	0.376	-0.863 (inactive)	0.388	-0.175	1.55	0.71 (inactive)	-0.299 (inactive)	-0.874 (inactive)	2.79	0.806 (inactive)	-0.0616	1.39	0.51	-0.0828
COC(=O)[C@@]1(CCC(=O)OC(C)(C)C)N=C(c2ccc(OCCCO)cc2)O[C@H]1c1ccccc1	0.579	-0.168	-0.024	-0.0016	0.124	0.916	0.774	0.174 (inactive)	-0.164	0.0505	0.899	-0.144 (inactive)	-2.78 (inactive)	3.15 (inactive)	1.29	-2.76 (inactive)	0.0478	-0.105	0.194	-0.125
CCOC(=O)C[C@H]1[C@H](OC(=O)c2ccc(C(=O)c3ccccc3)cc2)[C@@H](NC(=O)c2ccccc2)c2cc(OCCCO)ccc2N1C(=O)c1ccccc1	-0.481	0.0554	-0.0376	0.683	0.783	0.636	0.935	-1.48 (inactive)	0.204	0.0053	0.844	-0.178 (inactive)	0.801 (inactive)	-0.536 (inactive)	1.72	-0.448 (inactive)	-0.0154	0.508	1.01	0.121
CC1CC/C=C\[C@H]2OC34C=CCN(Cn5nnc6ccccc65)C(=O)[C@H]3N(CCCCCO)C(=O)[C@@H]4C2C(=O)O1 (stereo not given in full)	-0.05	-0.67	-0.148	-0.499	-1.38	-0.917	-0.417	-0.373 (inactive)	-0.815	-0.251	0.547	0.31 (inactive)	0.423 (inactive)	-0.644 (inactive)	2.47	0.752 (inactive)	-0.169	-0.355	-0.432	-0.18
C=C(CCCC)C(=O)CC[C@@H](OC(C)=O)c1ccc(CO)o1	-0.327	0.349	-0.0729	0.726	-0.426	-0.306	-0.0318	0.514 (inactive)	0.911	0.0505	1.54	-4.06 (inactive)	-15.4 (active)	-2.36 (inactive)	-0.0891	0.246 (inactive)	-0.241	1.52	0.582	-0.162
CO[C@H]1O[C@H](CO)[C@@H](OC(=O)Nc2cccc(F)c2)[C@H](OC(=O)Nc2ccccc2)[C@H]1OC(=O)Nc1ccccc1	-0.246	1.35	0.0664	0.466	1.07	0.981	1.36	0.746 (inactive)	0.724	-0.191	1.54	1.63 (inactive)	1.1 (inactive)	5.68 (inactive)	3.37	-0.168 (inactive)	-0.0285	0.828	1.11	0.0778
Cc1ccc(S[C@]2(C(=O)NCC(C)C)CC(=O)N(Cc3cc(C(F)(F)F)cc(C(F)(F)F)c3)[C@@H]2c2ccc(CO)cc2)cc1	0.436	-0.455	0.047	-0.272	-0.598	0.884	1.44	-0.775 (inactive)	0.0031	0.0749	0.407	-0.463 (inactive)	-0.924 (inactive)	-0.429 (inactive)	0.472	-0.869 (inactive)	0.522	-0.671	-0.643	-0.073
Cc1c(NC(=O)/C(C#N)=C/c2cccc([N+](=O)[O-])c2)c(=O)n(-c2ccccc2)n1C	-0.365	0.322	-0.112	0.0969	1.01	1.41	1.05	0.807 (inactive)	-0.0089	-0.0994	0.366	-3.18 (inactive)	-2.55 (inactive)	-2.2 (inactive)	1.92	0.0751 (inactive)	-0.26	0.21	1.07	0.006
COC(=O)c1c(CC[C@@H](CO)NC(=O)N[C@@H](Cc2ccccc2)Cn2cc(-c3ccccn3)nn2)oc(C(=O)N2CCOCC2)c1C(=O)OC	-0.39	-0.451	-0.0348	0.218	0.303	-0.0149	0.734	0.183 (inactive)	0.128	-0.356	0.278	0.503 (inactive)	0.82 (inactive)	-0.593 (inactive)	0.843	-0.613 (inactive)	-0.124	0.227	0.495	-0.183
